In PubChem BioAssay (NCI) one finds growth data, which are given here for 39 compounds.

This is part of a sample that, as a whole, favours compounds with a hit. Of some 83,000 tested, about 20% had one in any assay.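 Cells were grown in 96-well plates and exposed to the test compound at a single concentration for 48 hours; results are reported as percent growth, with values below 10 considered active.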 Active and inactive are the calls of the source.

The first experiment relates to NCI/ADR-RES ovarian. Kind of experiment: NCI-60 one-dose screen, 48 h (100 = growth as untreated, 0 = no growth, -100 = all killed). The following applies: 10 µM unless noted.
In the case of `Cc1ccc(-n2cc(/C=C/C(=O)c3ccc(O)cc3)c(-c3ccc(S(C)(=O)=O)cc3)n2)cc1`, the growth is 33.6% (inactive).
Same read-out and setting: the same measure for `CC1(C)NCCC[C@]2(C)[C@H]3C/C(=N\O)C4[C@@H]5C[C@@](C)(CO)CC[C@]5(C)CC[C@@]4(C)[C@]3(C)CC[C@@H]12` (stereo partly specified): 98.1% (inactive).
On to `C#CCNC1CCC(c2csc(C#C)n2)=C1C` (stereo unspecified), for which the growth was 33.9% (inactive).
Turning to `NS(=O)(=O)c1ccc(Nc2nc(Nc3ccccc3)nc3nnc(SCC(=O)NC4CCCCC4)n23)cc1`, the growth is 112% (inactive).
`O=C(CNc1nc(-c2cccc([N+](=O)[O-])c2)cs1)Nc1cccc([N+](=O)[O-])c1`: the growth is -11.4% (active).
In the case of `O=C(CSc1nc2ccccc2c(=O)n1-c1ccc(Cl)cc1)N/N=C/c1ccc(N2CCCCC2)cc1`, the growth was 39.9% (inactive).
Consider `O=C(c1ccc(Cl)cc1)C1[C@H](c2ccc(Cl)cc2)[C@@H](c2ccccc2)NC12C(=O)Nc1ccccc12` (stereo partly specified), for which the growth is 52.2% (inactive).
On to `CC(=O)c1ccc(Nc2nc(SCC(C)C)nc(-c3ccc(F)cc3)c2C#N)cc1`, for which the growth is 110% (inactive).
The same measure, in the same setting: the same measure for `Fc1ccc(-c2cc3nc(C(Cl)Cl)nc(-c4ccc(F)cc4)n3n2)cc1`: 19.4% (inactive).
`CNc1ncc2cc(-c3ccc(-c4ncccc4F)cc3Cl)c(=O)n(CC3OCC(N)CO3)c2n1` (stereo unspecified): the growth is 79.4% (inactive).
For the compound `C#C[C@]1(O)CC[C@H]2[C@@H]3CC=C4c5sc(-c6ccc7c(c6)OCO7)nc5CC[C@]4(C)[C@H]3CC[C@@]21C`, the growth was 39.2% (inactive).
With `C=CCn1c(SCC(=O)Nc2ccc(C(=O)/C=C/c3ccc(C)cc3)cc2)nnc1-c1c[nH]c2ccccc12`, the growth was 98.4% (inactive).

A further experiment relates to T-47D breast. The experiment is described as above. The following applies: 10 µM unless noted.
`O=S(=O)(NCCNc1nccc(-n2cnc3ccccc32)n1)c1ccc(Br)cc1`: the growth was 59.1% (inactive).
Take `NS(=O)(=O)c1ccc(Nc2nc(N/N=C/c3ccccn3)nc(Nc3ccccc3)n2)cc1`: the growth was -18.4% (active).
`NC(N)=Nc1ccc(Oc2cccc(Nc3ccc(Br)c(C(F)(F)F)c3)c2)cc1`: the growth was 22.4% (inactive).
With `O=c1[nH]c2ccccc2cc1CSc1ccccc1Nc1nccc(-c2ccc(Cl)cc2)n1`, the growth was 93.3% (inactive).
For `COc1ccccc1C(=O)Nc1cccc2c1C(=O)C(=O)C=C2`, the growth is 98.8% (inactive).
Take `CCO/C=N/C1=C(C#N)C(c2ccc(F)cc2)c2sc3c(C)cccc3c2O1` (stereo unspecified): the growth is 62.1% (inactive).
Take `O=C(NNc1nc2cc(F)ccc2n2c(CN3CCCC3)ccc12)c1cnccn1`: the growth was 15.4% (inactive).
Consider `COc1cc(-c2nn(C(C)(C)C)cc2-c2ccnc(NCCCNS(=O)(=O)c3ccccc3)n2)ccc1Cl`, for which the growth is 82.3% (inactive).
With `O=C(NCc1ncc[nH]1)c1ccc(-c2nc3ccc4[nH]ncc4c3c3c2CCCC3)cc1`, the growth was -3.92% (active).
With `O=C(NNc1nc2cc(F)ccc2n2c(CO)ccc12)c1cnccn1`, the growth was 11.7% (inactive).
Consider `O=[N+]([O-])c1cc(/C=N/Nc2nc(N/N=C/c3ccc(Cl)c([N+](=O)[O-])c3)nc(N3CCCCC3)n2)ccc1Cl`, for which the growth is 48.2% (inactive).
In the case of `COc1c(N2CC3CCCNC3C2)c(F)cc2c(=O)c(C(=O)N/N=C/c3ccccc3)cn(C3CC3)c12` (stereo unspecified), the growth was 101% (inactive).
As for `O=C(CNc1nc(-c2cccc([N+](=O)[O-])c2)cs1)Nc1cccc(Cl)c1`, the growth is 100% (inactive).
On the same count and under the same terms, the same measure for `O=S(=O)(NCCNc1nccc(-n2cnc3ccccc32)n1)c1ccc(C(F)(F)F)cc1`: 22.3% (inactive); for `CC(C)(C)c1ccc(C(=O)Nc2sc3c(c2C(N)=O)CC/C(=N\O)C3)cc1`: 1.45% (active); for `CC(=O)c1nnn(-c2c(C(=O)n3nc(C)cc3C)sc(=S)n2-c2ccccc2)c1C`: 113% (inactive).
For the compound `CNC(=O)c1c(NC(=O)c2ccccc2C(F)(F)F)sc2c1CCC(=O)C2`, the growth is 9.8% (active).
Still for that read-out and setting: the same measure for `O=C(NNc1nc2cc(F)c(F)cc2n2cccc12)c1cnccn1`: 13.6% (inactive); for `COc1cc(Nc2c(C#N)cnn3cc(-c4cnn(CC(C)(C)O)c4)cc23)ccc1Cl`: 45.1% (inactive); for `CCCCCCCn1cc2c(N[C@H](C)c3ccccc3)ncnc2n1`: 99.7% (inactive).
Turning to `O=C(Cn1cc(-c2ccccc2)nn1)Nc1nc(-c2ccc(Cl)cc2)cs1`, the growth is 95% (inactive).
On the same count and under the same terms, the same measure for `CCOC(=O)C(=O)CC(=O)N1C(=S)NC(=O)C1CC(C)C` (stereo unspecified): 109% (inactive); for `O=C1Nc2ccccc2/C1=C/c1ccc(CO)n1-c1ccc(Cl)cc1`: 62.9% (inactive); for `CCO/C=N/C1=C(C#N)C(c2ccc(OC)cc2)c2sc3c(CC)cccc3c2O1` (stereo unspecified): 35.8% (inactive).
As for `O=C1[C@@H]2Cc3c([nH]c4ccccc34)[C@H](c3c(Cl)cccc3Cl)N2C(=O)CN1C1CCN(CC2CCCCC2)CC1`, the growth is 61% (inactive).
Take `Cc1nn(-c2ccccc2)c2ncnc(N/N=C/c3cccc(O)c3)c12`: the growth was 17.8% (inactive).
Still for that read-out and setting: the same measure for `CS(=O)(=O)Nc1cc(-c2ccc3ncc(C#N)c(NCc4cccc(F)c4)c3c2)cnc1Cl`: 0.599% (active).
Turning to `Cc1ccc(-n2cc(/C=C/C(=O)c3ccc(O)cc3)c(-c3ccc(S(C)(=O)=O)cc3)n2)cc1`, the growth was 73.5% (inactive).
As for `CC1(C)NCCC[C@]2(C)[C@H]3C/C(=N\O)C4[C@@H]5C[C@@](C)(CO)CC[C@]5(C)CC[C@@]4(C)[C@]3(C)CC[C@@H]12` (stereo partly specified), the growth is 85.3% (inactive).
Still for that read-out and setting: the same measure for `C#CCNC1CCC(c2csc(C#C)n2)=C1C` (stereo unspecified): 65.3% (inactive); for `NS(=O)(=O)c1ccc(Nc2nc(Nc3ccccc3)nc3nnc(SCC(=O)NC4CCCCC4)n23)cc1`: 104% (inactive); for `O=C(CNc1nc(-c2cccc([N+](=O)[O-])c2)cs1)Nc1cccc([N+](=O)[O-])c1`: -5.2% (active).
As to `O=C(CSc1nc2ccccc2c(=O)n1-c1ccc(Cl)cc1)N/N=C/c1ccc(N2CCCCC2)cc1`, the growth is 74.6% (inactive).
For `O=C(c1ccc(Cl)cc1)C1[C@H](c2ccc(Cl)cc2)[C@@H](c2ccccc2)NC12C(=O)Nc1ccccc12` (stereo partly specified), the growth was 40.1% (inactive).
`CC(=O)c1ccc(Nc2nc(SCC(C)C)nc(-c3ccc(F)cc3)c2C#N)cc1`: the growth is 106% (inactive).
Consider `Fc1ccc(-c2cc3nc(C(Cl)Cl)nc(-c4ccc(F)cc4)n3n2)cc1`, for which the growth is 34.3% (inactive).
`CNc1ncc2cc(-c3ccc(-c4ncccc4F)cc3Cl)c(=O)n(CC3OCC(N)CO3)c2n1` (stereo unspecified): the growth is 72.5% (inactive).
Consider `C#C[C@]1(O)CC[C@H]2[C@@H]3CC=C4c5sc(-c6ccc7c(c6)OCO7)nc5CC[C@]4(C)[C@H]3CC[C@@]21C`, for which the growth is 41.5% (inactive).
For the compound `C=CCn1c(SCC(=O)Nc2ccc(C(=O)/C=C/c3ccc(C)cc3)cc2)nnc1-c1c[nH]c2ccccc12`, the growth was 70% (inactive).
